# Measurements taken from PubChem BioAssay AID540352 (National Center for Advancing Translational Sciences (NCATS), 2011).
# Results filed as inconclusive are left out. The source made the active and inactive calls. Calls follow the shape of the dose curve; as a rule, active = well fitted inhibition curve with a large enough effect; inconclusive = small, poorly fitted or top-dose-only effect; inactive = no such curve, though single readings can be large or run the other way.
# Experiment: qHTS for Inhibitos of Bacillus subtilis Sfp phosphopantetheinyl transferase (PPTase): Chemistry Optimization Followup in B. Subtilis 168
# Conditions: B. subtilis 168 growth, BacTiter-Glo luminescence, 5 h; series mostly up to 114 µM; activity change, negative = inhibition: at the top concentration
# Description: Phosphopantetheinyl transfer is a process essential to cellular viability and maintenance. Cell-permeable and stable compounds acting as PPTase inhibitors are anticipated to be antimicrobial agents in organisms with complimenting genotypes. […] This experiment evaluated a series of test compounds for antimicrobial activity with B. subtilis 168 (genotype: acpS+ and sfp-), a strain that contains a frameshift mutation in the sfp locus and thus requires a functional AcpS gene product for viability. [Mootz HD, 2001] This strain is expected to be sensitized to cell-permeable AcpS inhibitors, and insensitive to Sfp inhibitors. NIH Chemical Genomics Center [NCGC] NIH Molecular Libraries Probe Centers Network [MLPCN] MLPCN Grant: MH083266-01 Assay Submitter (PI): Michael Burkart, University of California, San Diego
# Innoculum preparation. Bacillus subtilis 168 is maintained on lysogeny broth (LB) solidified by the addition of 1.5% w/v agar. Single colonies were used to LB medium (2 mL) and shaken overnight at 30 masculineC. In the morning, this culture (100 ul) was used to seed a fresh LB medium (10 mL) and was shaken at 30 masculineC until the culture OD600 reached 0.5. This culture was diluted 1:100 in fresh LB medium to provide the inoculum below. Bacterial susceptibility. LB medium (2 uL) is dispensed into wells of a sterile white 1536-well plate. Test compounds (23 nL) prepared as serial dilutions in DMSO are added to the plate by pintool transfer. Innoculum (2 uL) is added, the plates are covered with a vented Kalypsys assay lid and incubated at 30 masculineC. After 5 h, Bac-Titer Glo (4 uL; Promega Corp, Madison, WI) is added to the plates. They are incubated 10 minutes at room temperature and then the luminescence detected in a ViewLux multimodal plate reader.
Structure (SMILES),Potency,"activity change, negative = inhibition"
CN(C)c1ccc2nc(NC(=S)N3CCN(c4cccc(C(F)(F)F)c4)CC3)sc2c1,5.91 µM (active),–
Cc1cc(C)nc(/N=C(\NC#N)N2CCN(c3cccc(C(F)(F)F)c3)CC2)c1,46.9 µM (active),–
Cc1ccnc(NC(=S)N2CCC(Nc3cccc(C(F)(F)F)c3)CC2)c1,37.3 µM (active),–
Cc1ccnc(NC(=S)N2CC3CN(c4cccc(C(F)(F)F)c4)CC3C2)c1 (stereo not given),11.8 µM (active),–
Cc1cc(C)nc(NC(=S)N2CCN(c3ccc4cn(C)nc4c3)CC2)c1,–,-14.6% (inactive)
Cc1ccnc(NC(=S)NC2CN(c3cccc(C(F)(F)F)c3)C2)c1,46.9 µM (active),–
Cc1cc(C)nc(NC(=S)N2CCN(c3ccncc3)CC2)c1,–,-18.6% (inactive)
Cc1ccnc(NC(=S)N2CCN(c3ccc(Cl)c(Cl)c3)CC2)c1,11.8 µM (active),–
COc1ccnc(NC(=S)N2CCN(c3cccc(Cl)c3Cl)CC2)c1,9.37 µM (active),–
Cc1ccc(N2CCN(C(=S)Nc3cc(C)ccn3)CC2)cc1,59.1 µM (active),–
FC(F)(F)c1cc(N2CCN(C(=S)Nc3cc(Cl)ccn3)CC2)cc(C(F)(F)F)c1,37.3 µM (active),–
COc1cccc(NC(=S)N2CCN(c3ccc(Cl)c(Cl)c3)CC2)n1,–,-26.2% (inactive)
Cc1cc(C)nc(NC(=C(C#N)C#N)N2CCN(c3cccc(C(F)(F)F)c3)CC2)c1,37.3 µM (active),–
Cc1ccnc(NC(=S)N2CCN(c3cccc(C(F)(F)F)c3)C2)c1,–,-10.5% (inactive)
COc1ccnc(NC(=S)N2CCN(c3ccc(Cl)cc3Cl)CC2)c1,13.2 µM (active),–
FC(F)(F)c1cccc(N2CCN(C(=S)Nc3nccc4ccccc34)CC2)c1,2.35 µM (active),–
FC(F)(F)c1cccc(N2CCN(C(=S)Nc3ccncc3)CC2)c1,41.8 µM (active),–
FC(F)(F)c1cccc(N2CCN(C(=S)Nc3cc(C(F)(F)F)ccn3)CC2)c1,13.2 µM (active),–
Cc1cc(C)nc(NC(=S)N2CCN(c3ncccc3C#N)CC2)c1,–,-10.9% (inactive)
Cc1cc(C)nc(NC(=S)N2CCN(c3cc(F)cc(F)c3)CC2)c1,37.3 µM (active),–

Structure (SMILES),Potency,"activity change, negative = inhibition"
Cc1ccnc(NC(=S)N2CCN(c3cc(C(F)(F)F)cc(C(F)(F)F)c3)CC2)c1,13.2 µM (active),–
S=C(Nc1cc(Cl)ccn1)N1CCN(c2cc(Cl)cc(Cl)c2)CC1,13.2 µM (active),–
Cc1cc(C)nc(NC(=S)N2CCN(c3ccc(Cl)cc3F)CC2)c1,23.5 µM (active),–
Cc1cc(C)nc(NC(=S)N2CCN(c3ccc([N+](=O)[O-])cc3Cl)CC2)c1,9.37 µM (active),–
Cc1cc(C)nc(NC(=S)N2CCN(c3ccc(Cl)c(Cl)c3Cl)CC2)c1,9.37 µM (active),–
Cc1ccnc(NC(=S)N2CCN(c3ccc(Br)cc3)CC2)c1,23.5 µM (active),–
Cc1ccnc(NC(=S)N2CCc3ccccc3C2)c1,59.1 µM (active),–
FC(F)(F)c1ccc(N2CCN(C(=S)Nc3ccccn3)CC2)cc1,21 µM (active),–
Cc1cc(C)nc(NC(=S)N2CCN(c3ccc(Cl)nn3)CC2)c1,–,-33.3% (inactive)
COc1cccc(NC(=S)N2CCN(c3cc(Cl)cc(Cl)c3)CC2)n1,–,-1.53% (inactive)
Cc1cc(C)nc(NC(=S)N2CCN(c3ccc4nncn4c3)CC2)c1,–,-15.5% (inactive)
Cc1ccnc(NC(=S)NC2CCN(c3cccc(C(F)(F)F)c3)CC2)c1,46.9 µM (active),–
Cc1cc(C)nc(NC(=S)N2CCN(c3ccc(Cl)cc3C(F)(F)F)CC2)c1,9.37 µM (active),–
COc1cccc(NC(=S)N2CCN(c3cc(C(F)(F)F)cc(C(F)(F)F)c3)CC2)n1,–,-7.94% (inactive)
Cc1cc(C)nc(NC(=S)N2CCN(c3ccc(C(F)(F)F)cc3[N+](=O)[O-])CC2)c1,41.8 µM (active),–
Cc1ccnc(NC(=S)NCCN(C)c2cccc(C(F)(F)F)c2)c1,–,-19.2% (inactive)
S=C(Nc1cc(Cl)ccn1)N1CCN(c2ccc3ccccc3n2)CC1,33.2 µM (active),–
Cc1ccnc(NC(=S)N[C@H]2CCN(c3cccc(C(F)(F)F)c3)C2)c1,52.7 µM (active),–
FC(F)(F)c1cnc(N2CCN(C(=S)Nc3cc(Cl)ccn3)CC2)c(Cl)c1,14.8 µM (active),–
Cc1ccnc(NC(=S)N2CCN(c3ccc(Cl)cc3Cl)CC2)c1,16.7 µM (active),–
